Pf Dd2 inh = inhibitors of Plasmodium falciparum Dd2 growth | P. falciparum Dd2 growth, SYBR Green, 72 h | Potency, µM (series often up to 28.9 µM), without a hit: at the highest dose activity, negative = inhibition, usual class: inhibitors | 120,000 compounds, 4.3% hits | AID 1347417; active means well fitted inhibition curve with a large enough effect;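 further: plate controls were DMSO vehicle for no effect and reference drug for full effect; nearly all actives have a fitted effect of over 65% in size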
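Infected erythrocytes (Dd2, 0.3% parasitemia, 2.5% hematocrit final) are added to compound in RPMI-1640/Albumax II medium, grown 72 h at 37C in low oxygen, then lysed with saponin/Triton-X containing SYBR Green and read by fluorescence.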
* marks the source's active call; other numbers are inactive results; i = inactive; [ ] = remark or other dose. This excerpt belongs to a sample that is enriched for hits. Potency means the concentration at half of the fitted maximal effect.

SMILES	Pf Dd2 inh
COc1ccc(C2C=C(c3ccccc3)Nc3nc(NC(=O)/C=C/c4ccccc4Cl)nn32)cc1 (stereo not given)	7.1µM*
O=[S+]1([O-])NC2(CCN(Cc3ccc(C(F)(F)F)cc3)CC2)CNc2ccccc21	11µM*
O=C(N[C@@H]1COCC[C@H]1OCc1ccccn1)c1cnc(C2CC2)nc1	-12%
COC(=O)c1c(NC(=O)c2ccc(S(=O)(=O)N3CCCCC3)cc2)sc2c1CCN(C)C2	10µM*
O=C(Cn1nc2c(cc1=O)CCCC2)N1CCSCC1	7%
CNC(=O)N1C[C@@H](CN(C)C)[C@H](NC(=O)c2ccco2)C1	16%
CCC(=O)N1CCOc2ccc(CN3CCCCC3)cc2C1	3%
CC(C)(C)c1coc([C@@H]2COCCN2Cc2ccccc2F)n1	i
CCOC(=O)c1c(-c2ccc(OC)c(OC)c2)csc1NC(=O)c1ccc(F)cc1	6%
CCCN(CC1CCOC1)S(=O)(=O)c1ccc(Br)s1 (stereo not given)	19%[5.79 µM]
CCn1c(CN2CCN(C)CC2)nc2ccccc21	-23%
O=c1[nH]c(N2CCOCC2)nc2c1CCN(Cc1ccc(F)cc1)CC2	23%[5.79 µM]
CNC(=O)[C@@H]1C[C@H](Oc2cccnc2)CN1C(=O)c1ccc(OC)nc1	24%
O=C(CN1CCCc2nc(C3CC3)ncc2C1=O)NCc1cccnc1	33%
COc1ccc(CSc2nc3ccncc3n2CC(=O)Nc2ccc(C)c(F)c2)cc1	i
COCCN1C(=O)CCC2(C(=O)NCc3c(C)n[nH]c3C)CCCC=C12 (stereo not given)	-3%
O=C1NC2(Cc3ccccc31)CN(CC1CCCC1)C2	13%[44.1 µM]
CCn1ncc(CN2CC(F)(F)C[C@H]2c2nc(C(=O)NC)no2)c1C	4%
O=C(COc1ccc(-n2cnnn2)cc1)N1CCCC2(CCNCC2)CC1	-1%
CN1CCCCCC(O)c2cc(C(=O)NCCC3=CCCCC3)ccc21 (stereo not given)	i
CC(C)c1ccc(NC(=O)N[C@H]2CO[C@H]3[C@@H]2OC[C@H]3O)cc1	7%[44.1 µM]
COc1cc(-c2noc(CN3CCN(c4ccccc4)CC3)n2)cc(OC)c1OC	14%
COCCNc1ncc(-c2ccc(N3CCOCC3)cc2)c2c1OCC2	23%[44.1 µM]
Cc1ccc(CNC(=O)Cn2ccn3nc4c(c3c2=O)CCCC4)cc1	6%
CC1=Nc2cc(C(=O)NC3CCC(C)CC3)ccc2Sc2c(C)ccc(C)c21 (stereo not given)	11µM*
SMILES	Pf Dd2 inh
Fc1ccccc1CNC[C@H]1Cn2cc(-c3ccccc3)nc2CO1	i
O=C(COCC1CCCO1)N1CCc2onc(-c3ccc4c(c3)OCO4)c2C1 (stereo not given)	-10%
O=C(Nc1cccc(F)c1)N1CCc2c(c3ccccc3n2CC2CC2)C1	-8%
COCCNC(=O)C(C)[C@@H]1CCc2c(C)cc(OC)c(C)c2C1 (stereo not given in full)	-9%[44.1 µM]
CC(=O)N1CCc2c(sc3c2c(=O)n(Cc2ccccc2)c(=O)n3Cc2cccc(Cl)c2)C1	10µM*
CC[C@@]1(O)CCN(C(=O)c2cccc(CCC(C)(C)O)c2)C[C@H]1O	-12%
Cc1cn(CC(=O)N2CCOCC(O)C2)c(=O)[nH]c1=O (stereo not given)	2%
CCCc1noc(-c2ccn3c(CNC(=O)c4ccccc4OC)nnc3c2)n1	-10%
O=C(Nc1ccc2c(N3CCOCC3)ncnc2c1)c1cccc(Br)c1	0.89µM*
CC(C)CC(=O)N1CCC(Oc2ccccc2)C1 (stereo not given)	i
CCOc1ccccc1NC(=O)C1c2ccccc2C(=O)N(CCOC)C12CCCCC2 (stereo not given)	4µM*
COC(=O)c1ccc(NC(=O)CC2Nc3cc(C)c(C)cc3NC2=O)cc1 (stereo not given)	4µM*
COC(=O)c1c(NC(=O)c2cc(OC)c(OC)c(OC)c2Br)sc2c1CCC(C)C2 (stereo not given)	62%
Cc1ncc2c(c1CNC(=O)c1cccc(-c3ncc[nH]3)c1)CCNC2	-2%
O=C(c1cccs1)N1CCOC(CCc2ccccc2)C1 (stereo not given)	-4%
COc1cccc(C2C(C(=O)Nc3ccccc3)=C(C)Nc3nnnn32)c1OC (stereo not given)	-25%
CC(C)CC(=O)N1C[C@@H](Oc2ccccc2)C[C@H]1C(=O)N1CCCC1	-1%
COc1ccc(C(=O)N2CC3(C2)NC(=O)c2ccccc2O3)cc1	i
Cc1cc2cc(-c3c(C)noc3C)nc(N(C)C)c2o1	i
CCOc1ccc(CNCCCSc2nnnn2C)cc1OC	-13%[0.594 µM]
O=C(C[C@H]1NC(=O)c2ccccc2NC1=O)Nc1ccncc1	-4%
C[C@H](C(=O)NCCN1CCOCC1)C1CC[C@@]2(C)Cc3sc(CSc4ccccc4)nc3[C@@H](C)[C@@H]2[C@H]1O (stereo not given in full)	i
CCN(Cc1c(F)cccc1Cl)C(=O)CCc1c(C)nn(C)c1C	-17%
COCCNC(=O)C1(C)CN(Cc2ccccc2)Cc2ccc(Nc3ccccc3)nc21 (stereo not given)	0%[44.1 µM]
Cc1cccc(-n2ncc3c(N4CCN(c5ccccc5)CC4)ncnc32)c1	44%
SMILES	Pf Dd2 inh
CCc1ccc(NC(=O)CCc2c(C)nc3nc(-c4cc(OC)cc(OC)c4)nn3c2C)cc1	i
COc1ccc(CN[C@@H]2C=C[C@@H](c3c(C)nn(-c4ccccc4)c3C)C2)cc1	6.3µM*
COc1ccc(S(=O)(=O)N2Cc3ccccc3CC2C(=O)Nc2cccc(C)c2)cc1OC (stereo not given)	-13%
Cc1ccc(OCc2nc(C3CCCN3)no2)cc1 (stereo not given)	-9%
Cc1cc(C)cc(NC(=O)CN2C(=O)CSc3ccc(S(=O)(=O)N4CCCC4)cc32)c1	-12%
Cc1ccc(C)c(N2CCN(C(=O)CCS(=O)(=O)c3cc(Br)cc4c3N(C(=O)C3CC3)CC4)CC2)c1	11µM*
COCCNC(=O)Cn1cccc1-c1nc(-c2ccc(OC)c(F)c2)no1	-3%
CCOc1ccc(CCNCc2c(C(=O)O)n(Cc3ccc(C)cc3)c3cc(OC)ccc23)cc1	11µM*
O=C(c1ccc(F)cc1F)N1CCCN(c2cc(-c3ccccc3)[nH]n2)CC1	i
COc1cc(OC)c(OC)cc1CN1CCc2nc(N3CCN(c4ncccn4)CC3)ncc2C1	7.9µM*
O=C([C@@H]1C[C@H](Oc2ccccc2)CN1C(=O)c1ccc2ccccc2n1)N1CCOCC1	2%
CCn1cc(S(=O)(=O)N2CCC(Cc3ncc(C)n3Cc3ccc(F)cc3)CC2)cn1	-32%
CCN1c2cc(C(=O)N3CCCCC3)ccc2C(=O)N2CCCCCC21 (stereo not given)	i
O=C(Cc1ccccc1)N1CCC2(CC1)N(c1ccccc1)C(=O)CS2(=O)=O	i
CN(C)Cc1nnc(C2CC(NC(=O)c3ccccc3-c3ncn[nH]3)C2)n1C (stereo not given)	-4%
CN1CCCCCCN(C(=O)C2CCCCC2)[C@H]2CCC[C@H]2C1=O	1%
COCC1CN(C(=O)c2nccn2C)CC12CCNCC2 (stereo not given)	18%
C#CCNC(=O)C[C@@H]1C[C@@H](C(C)C)[C@H](CNC(=O)c2ccccn2)C=C1C	-10%[44.1 µM]
O[C@H]1CCCC[C@@H]1NC1CCN(c2nc3ccc(Cl)cc3s2)CC1	4µM*
CCC(C(=O)Nc1ccc2c(c1)CN(Cc1ccccc1OC)C(=O)C(C)O2)c1ccccc1 (stereo not given)	2.5µM*
COCCCN1CC2(CCN(C(=O)CCn3cc(C)cn3)CC2)CC1=O	-12%
COCCN1C(=O)c2cccn2CC1CNC(=O)Cc1ccccc1 (stereo not given)	i
COCCNC(=O)N1CCN(Cc2ccco2)CC(C(=O)O)C1 (stereo not given)	8%
Cc1cccc(Cn2cc(/C=C(/C#N)C(=O)Nc3cccc(Cl)c3)c3ccccc32)c1	3.5µM*

High-throughput results from PubChem BioAssay.
